Bioassay records as filed in PubChem.
DRD3 antagonist: antagonists of human D3 dopamine receptor; P35462; D3R cells, DiscoveRx beta-arrestin luminescence, antagonist mode; stronger effect = lower value; 360,000 tested, 2.5% active; max response, negative = inhibition, %; in the data active = max response below about -50%; inconclusive = no clear call, values can overlap the other calls; note: % is set by controls: 0 for no effect and ±100 for the full control effect
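Cells expressing the human receptor were seeded at 1500 cells/well, incubated overnight at 37 degrees C in 5% CO2, then exposed to library compounds with dopamine controls for 90 minutes at 37 degrees C before luminescent detection.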
GLP-1R inv ag: GLP-1 receptor (human) inverse agonism. P43220. HEK293 GLP-1R CRE-luciferase, luminescence, 24 h; GLP-1R form is constitutively active. Potency, µM (series often up to 38.3 µM), for the others: top-dose activity change, negative = inhibition, most hits filed as inhibitors. 410,000 tested, 1.6% active. AID 624417; note: potency is the fitted concentration of half-maximal effect; % is set by controls: 0 for no effect and ±100 for the full control effect; nearly all actives have a fitted effect of over 55% in size
Target sequence (P43220 whole entry, looked up): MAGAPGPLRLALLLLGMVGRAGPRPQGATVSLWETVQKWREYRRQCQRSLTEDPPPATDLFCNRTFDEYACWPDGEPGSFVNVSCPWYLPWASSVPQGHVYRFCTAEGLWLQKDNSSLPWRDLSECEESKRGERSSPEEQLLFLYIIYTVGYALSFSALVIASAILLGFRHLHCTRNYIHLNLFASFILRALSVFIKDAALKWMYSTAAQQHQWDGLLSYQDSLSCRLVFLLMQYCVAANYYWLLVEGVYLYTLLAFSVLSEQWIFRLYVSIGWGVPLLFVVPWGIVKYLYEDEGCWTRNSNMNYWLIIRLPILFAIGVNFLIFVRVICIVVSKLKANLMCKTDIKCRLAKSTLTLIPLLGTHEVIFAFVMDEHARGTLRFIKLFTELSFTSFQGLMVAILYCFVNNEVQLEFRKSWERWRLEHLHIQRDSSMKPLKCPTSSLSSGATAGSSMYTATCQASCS
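Inverse agonism was detected as reduced cAMP-driven luciferase luminescence after 24 h compound treatment. The cells were HEK293 clones expressing constitutively active human GLP-1R with the reporter. Reporter-only and GPR119 cell lines served as counterscreen controls.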
GLP-1R agonist: GLP-1 receptor (human) agonism; HEK293 GLP-1R CRE-luciferase, luminescence, 4-6 h; cells express a hypersensitive GLP-1R form; 380,000 tested, 0.007% active; P43220; Potency, µM (top dose mostly 45.6 µM), for the others: at the top dose activation, most hits filed as activators; note: potency is the fitted concentration of half-maximal effect; % of control where 0% means no effect
DRD3 agonist: activates the human D3 dopamine receptor | P35462 | D3R DiscoveRx beta-arrestin cells, luminescence, 90 min | max activation, % | 410,000 tested, 0.58% active; in the data active = max activation above about 30%; note: 0% is about no effect
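Agonist mode: compounds and dopamine controls were applied to plated cells for 90 min at 37 degrees C after an overnight attachment at 1500 cells/well. Luminescent read-out followed 30 - 60 minutes at room temperature with DiscoveRx detection reagent.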
An asterisk follows results filed as active; ? = inconclusive; / = not tested or not shown. The list is not random: actives were taken first. Their share in the collection is about 4.3%. Unless noted, calls come from the whole dose curve; as a rule, active = well fitted curve in the direction sought with a large enough effect; inconclusive = small, poorly fitted or top-dose-only effect, or another doubt; inactive = no such curve, though single readings can be large; an effect the other way counts as inactive or inconclusive.

SMILES	DRD3 antagonist	GLP-1R inv ag	GLP-1R agonist	DRD3 agonist
C=CCNC(=O)c1c(CSc2ccccc2)noc1C(=O)NCc1ccccc1	-18	-5%	-1%	-1
CCc1cccc(NC(=O)CSc2nncn3c2cc2sccc23)c1	/	-7%	/	-1
COc1ccc(C)c2sc(N(CCN(C)C)C(=O)/C=C/c3cccs3)nc12	-55*	?	5%	-18
Cc1cc(C)cc(N2C(=O)N(c3ccccc3C)C3CS(=O)(=O)CC32)c1 (configuration not stated)	7	4%	-1%	2
COCCNCCCCOc1c(Cl)cc(C)cc1Br	-84*	?	-15%	-4
N#Cc1c2c(c(NCc3cccnc3)n3c1nc1ccccc13)CCC2	-53*	42%	0%	-1
O=[N+]([O-])c1ccccc1C1Nc2cccc3cccc(c23)N1	-104*	138%	-2%	-20
CC12CC3CC(C)(C1)CC(C(=O)N1CCCC1)(C3)C2	1	?	19%	-1
COc1ccc(N2CC(NC(=O)COc3ccc(F)cc3)CC2=O)cc1OC (configuration not stated)	/	6%	/	-2
COc1ccc(F)cc1C(=O)C1CCCN(Cc2ccc3c(c2)OCCO3)C1 (configuration not stated)	-105*	?	4%	-3
COc1ccccc1CNC(=O)c1cc2ccc3ccc(C)[nH]c3c2n1	/	10µM*	-2%	7
O=[N+]([O-])c1cccc(-c2ccc(/C=N/Nc3nc(N4CCCCC4)nc(N4CCCCC4)n3)o2)c1	108	?	-4%	52*
CC(C)C(=O)NC(=S)Nc1ccc(S(=O)(=O)NC2CCCCC2)cc1	-17	10µM*	4%	-10
CC1CCN(c2ccc(-c3cccc(NS(=O)(=O)c4cccs4)c3)nn2)CC1	/	?	/	0
Cc1ccc(S(=O)(=O)NC2=C(N3CCN(Cc4ccccc4)CC3)C(=O)c3ccccc3C2=O)cc1	-60*	?	-8%	-35
CC(C)c1ccc(NC(=O)[C@H](NC(=O)[C@@H]2Cc3ccccc3CN2)c2ccccc2)cc1	-98*	?	3%	-19
O=C(Nc1nnc(-c2ccccc2)s1)c1cccc(S(=O)(=O)N2CCOCC2)c1	-14	-5%	-11%	-3
CCc1cc2c(NCCO)ncnc2s1	0	7%	-10%	4
CC(C)/C=N/Nc1nc(-c2ccc(Br)cc2)cs1	11	5.6µM*	-5%	2
CCOc1cc(N(CC)CC)ccc1/C=C(/C#N)c1nc2ccccc2[nH]1	-54*	?	19%	-7
COc1ccc(S(=O)(=O)N(CCCN2CCOCC2)Cc2ccc(OC)c(OC)c2)cc1	-69*	24%	-13%	-32
O=C(OCn1ncc(Cl)c(Cl)c1=O)c1ccccc1Cl	-70*	-49%	-17%	-9
CCCS(=O)(=O)N1CCC(C(=O)NCCN2CCC(Cc3ccccc3)CC2)CC1	-57*	-5%	-8%	5
COc1ccc(NC(=S)N2CCC(C(=O)c3ccc(F)cc3)CC2)cc1	-5	?	-5%	-5
Cc1c(C(=O)N2CCN(c3ccccn3)CC2)oc2c(F)cccc12	-12	77%	24%	60*
SMILES	DRD3 antagonist	GLP-1R inv ag	GLP-1R agonist	DRD3 agonist
CC(C)Oc1ccc(C(CCN)C2CCCCC2)cc1 (configuration not stated)	?	10µM*	-1%	-9
CCOc1ccc(CCN2C(=S)N([C@@H](CC(C)C)CN3CCCC3CN3C(=S)NC[C@@H]3Cc3ccc(O)cc3)C[C@@H]2Cc2ccccc2)cc1 (some centres not stated)	-10	11µM*	-1%	2
COCCCNC(=O)Cn1cnc2sc(C)c(S(=O)(=O)N3CC(C)CC(C)C3)c2c1=O (configuration not stated)	-3	-5%	1%	6
COc1cc2c(cc1OC)CN(CCOc1ccc(Br)cc1)CC2	-100*	?	-6%	-2
Oc1ccccc1N1CCN(c2ncnc3scc(-c4ccc(F)cc4)c23)CC1	37	?	9%	7
CO[C@H]1C[C@H](O[C@H]2[C@H](C)[C@@H](O[C@@H]3O[C@H](C)C[C@H](N(C)C)[C@H]3OC(C)=O)[C@@H](C)C[C@]3(CO3)C(=O)[C@H](C)[C@@H](OC(C)=O)[C@@H](C)[C@@H](C)OC(=O)[C@@H]2C)O[C@@H](C)[C@@H]1OC(C)=O	/	/	/	6
CCOc1ccc(NC(=O)Cn2nc(-c3ccncc3)ccc2=O)cc1	/	4%	/	5
CCCCC(CC)COC(=O)C(C#N)=C(c1ccccc1)c1ccccc1 (configuration not stated)	-74*	-19%	-4%	-93
CCN1C(=O)[C@@H]2[C@H](C1=O)[C@@H]1C(=O)Nc3ccccc3C(=O)N1[C@@H]2c1ccc(OC)cc1	-7	14%	-3%	35*
NC(=O)CSc1nnc(NC(=O)C23CC4CC(CC(C4)C2)C3)s1	11	-8%	2%	40*
CSc1ncc(C(=O)Nc2ccc(C)c(Cl)c2)c(-c2ccccc2)n1	/	?	/	-4
CC(=O)c1cccc(OCc2cc(C(=O)NC3CCN(Cc4ccccc4)CC3)no2)c1	?	?	-3%	-18
Cc1ccc2c(c1C)-c1c(ccc(C)c1C)C(=O)C2=O	?	0.79µM*	-5%	0
CC(=O)/C(=N/Nc1ccccc1[N+](=O)[O-])N1CCCc2ccccc21	2	10µM*	21%	-6
CCOC(=O)c1cc(C)n(CC2CCC(C(=O)Nc3cc(OC)cc(OC)c3)CC2)c1C (configuration not stated)	/	?	/	-9
CC(C)(C)OC(=O)NCCc1nnc(SCc2c(Cl)cccc2Cl)o1	38	2%	3%	-3
Cn1[nH]c(C(F)(F)F)c(C=Nc2ccc(Cl)cc2)c1=O	-63*	-1%	-6%	-4
Cc1ccc(N2CC(NC(=O)C3CCCC3)CC2=O)cc1C (configuration not stated)	/	7%	/	2
COc1ccc(/C=C/C(=O)NC(=S)NNC(=O)c2cccs2)cc1OC	1	23%	5%	5
CCc1ccc(CN2CC(C(=O)O)CC2=O)cc1 (configuration not stated)	-4	0%	-4%	-13
COc1ccc(N(CC(=O)N2CCN(Cc3ccc4c(c3)OCO4)CC2)S(C)(=O)=O)cc1OC	23	-18%	-3%	1
CC(=O)Nc1ccc(S(=O)(=O)NCCc2ccc3c(c2)OCCO3)cc1	9	5%	-7%	0
O=C(c1ccc(S(=O)(=O)N2CCCCC2)cc1)N1CCc2ccccc2C1	-4	?	9%	-12
CCOc1ccc(C(C)=O)cc1COC(=O)CNC(=O)C12CC3CC(CC(C3)C1)C2	0	3.5µM*	20%	-11
Cc1c(CCNC(=O)c2ccc(Br)o2)sc2nc(-c3ccc(F)cc3)nn12	/	?	/	10
Cc1ccc(-c2cc3c(nn2)-c2ccccc2C3=O)cc1	-26	1.4µM*	-2%	-8
CCCn1c(=O)c2c(nc3n2CCCN3CCc2ccc(OC)c(OC)c2)n(C)c1=O	25	5%	17%	2
Cc1ccc(NC(=O)CN(C)Cc2cccs2)cc1Cl	?	?	23%	-22
O=C(/C=C/c1ccc(Cl)cc1Cl)c1ccc[nH]1	-17	?	5%	-1
